Here are results for 31 compounds from PubChem BioAssay (NCATS).

The nature of assay [1]: Confirmatory qHTS to identify inhibitors of SARS-CoV-2 cell entry (AID 1645844). Also: nearly all actives have a fitted effect of over 45% in size. Also: potency is read from the fitted curve at half-maximal effect. The gist of the method:
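Luminescence from a luciferase reporter, read 48 hr after pseudotyped-particle addition, gives entry signal, normalised to spike-bearing PP wells and bald PP lacking fusion protein wells. Cells are Expi293F stably expressing human ACE2, compound-pretreated 1 hr.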
In general terms: In qHTS, concentration-response curves come from the screen itself.

The nature of assay [2]: Cytotoxicity counterscreen for inhibitors of SARS-CoV-2 cell entry (AID 1645845). Also: nearly all actives have a fitted effect of over 50% in size. Summed up: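 48 h compound treatment (after 1 h preincubation), HEK293-ACE2 cells, 37 C/5% CO2; ATP luminescence endpoint; normalized to cell wells and media blanks.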
(In general: A counterscreen serves to expose hits that act by an unwanted route or on another target.)

Assay [3] can be described thus: Primary qHTS to identify inhibitors of SARS-CoV-2 cell entry (AID 1645846). Also: nearly all actives have a fitted effect of over 45% in size. Also: potency is read from the fitted curve at half-maximal effect. The following applies: activity change, negative = inhibition: at 57.1 µM (top of the series) unless noted. The gist of the method: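 Inhibition of spike-mediated entry was scored in human ACE2-transfected Expi293F cells. Particles were MLV-pseudotyped with Wuhan-Hu-1 S carrying a 19-aa C-terminal deletion; signal was luciferase after two days, scaled between spike PP and fusion-protein-free PP.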

Assay [4] concerns the target Cytochrome P450 2C9 (Homo sapiens) (UniProt P11712). Kind of assay: Cytochrome P450 family 2 subfamily C member 9 (CYP2C9) small molecule antagonists: luciferase biochemical (cell-free) qHTS assay (AID 1645842; active = well fitted curve in the direction sought with a large enough effect in the repeat runs; an effect the other way counts as inactive or inconclusive; also: nearly all actives have a fitted effect of over 55% in size; also: potency is read from the fitted curve at half-maximal effect; as to activity change, negative = inhibition: % is scaled to controls: 0 for no effect and ±100 for the full control effect). Summed up: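 Luminescence, after 20 min with luciferin detection reagent, reflected CYP2C9 turnover during a 1 h NADPH-driven reaction at 37C. Enzyme-substrate mix contained 0.4% bovine serum albumin and was preincubated with compound 10 min at room temperature.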

The nature of assay [5]: Primary qHTS for inhibitors of nuclear receptor binding SET domain protein 2 (NSD2) in an isogenic RCH-ACV NSD2 p.E1099K mutant (9B) (AID 1645876; active = well fitted curve in the direction sought with a large enough effect; an effect the other way counts as inactive or inconclusive; also: nearly all actives have a fitted effect of over 70% in size; also: potency is read from the fitted curve at half-maximal effect).
A short description of assay [6]: Primary qHTS for inhibitors of nuclear receptor binding SET domain protein 2 (NSD2) in an RCH-ACV wild type WT cells (2C) (AID 1645877; active = well fitted curve in the direction sought with a large enough effect; an effect the other way counts as inactive or inconclusive; also: nearly all actives have a fitted effect of over 70% in size; also: potency is read from the fitted curve at half-maximal effect).
Assay [7] in a line: VSVG counterscreen qHTS to identify inhibitors of SARS-CoV-2 cell entry (AID 1645847). Also: nearly all actives have a fitted effect of over 65% in size. Also: potency is read from the fitted curve at half-maximal effect. As to activity change, negative = inhibition: % is scaled to controls: 0 for no effect and ±100 for the full control effect. Summed up: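 Luminescence from a luciferase reporter, normalised to bald particle and VSV-G pseudotyped particle wells, is the read-out. Cells are HEK293 expressing human ACE2, exposed to compound 1 h before a 48 h particle infection at 37 °C.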

Inconclusive results are not listed. Active and inactive are the calls of the source. Unless noted, calls follow the shape of the full dose curve.

Sequence of Cytochrome P450 2C9 (Homo sapiens) (P11712 whole entry, looked up): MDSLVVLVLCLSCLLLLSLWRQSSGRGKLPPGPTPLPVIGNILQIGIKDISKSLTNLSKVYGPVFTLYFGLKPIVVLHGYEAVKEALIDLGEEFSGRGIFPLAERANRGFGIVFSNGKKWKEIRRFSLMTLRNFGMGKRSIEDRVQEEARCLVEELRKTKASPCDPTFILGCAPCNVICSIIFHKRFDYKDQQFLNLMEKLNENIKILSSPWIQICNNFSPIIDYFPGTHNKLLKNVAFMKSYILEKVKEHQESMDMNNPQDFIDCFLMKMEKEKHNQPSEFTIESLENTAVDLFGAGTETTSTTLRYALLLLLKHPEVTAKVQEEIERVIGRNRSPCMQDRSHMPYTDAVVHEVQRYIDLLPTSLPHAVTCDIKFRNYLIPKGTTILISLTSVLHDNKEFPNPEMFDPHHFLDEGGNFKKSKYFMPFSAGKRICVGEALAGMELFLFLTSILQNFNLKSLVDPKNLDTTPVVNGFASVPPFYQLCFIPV

As for `CN(C)CCCN1c2ccccc2Sc2ccccc21`, the Potency in assay [1] is 27.1 µM (active); in assay [3], 14.1 µM (active). Further, the Potency result in assay [2] was “inactive”.

In the case of `CN1CCCCC1CCN1c2ccccc2Sc2ccc(S(C)=O)cc21` (stereo not given), the Potency in assay [1] is 1.08 µM (active). Also, in assay [2], the Potency result was “inactive”.

Turning to `CCOC(C(=O)OCCN(C)C)(c1ccccc1)c1ccccc1`, in assay [4], the Potency is 3.09 µM (active). The Potency result in assay [5] and in assay [6] was “inactive” each time.

On to `CCN(CC)CCOc1ccc(/C(=C(\Cl)c2ccccc2)c2ccccc2)cc1`, for which the Potency is 21.5 µM (active) in assay [1] and 8.57 µM (active) in assay [7]. Moreover, in assay [3], the activity change, negative = inhibition stood at 4.38%.

For the compound `CCCCCC(=O)O[C@]1(C(C)=O)CC[C@H]2[C@@H]3CCC4=CC(=O)CC[C@]4(C)[C@H]3CC[C@@]21C`, the Potency in assay [1] and in assay [7] was 24.1 µM (active) throughout.

`CCOC(=O)C1=C(C)NC(C)=C(C(=O)OCC)C1c1ccccc1/C=C/C(=O)OC(C)(C)C`: the Potency in assay [1] was 0.961 µM (active); in assay [3], 25.1 µM (active); in assay [7] it was 1.21 µM (active). The Potency entry in assay [2] is “inactive”.

In the case of `CCCOc1ccc2nc(NC(=O)OC)[nH]c2c1`, the results for the Potency in assay [1] and in assay [7] were 0.764 µM (active) and 0.607 µM (active), respectively. Also, the Potency entry in assay [2] was “inactive”.

`Oc1c(Cl)cc(Cl)cc1Sc1cc(Cl)cc(Cl)c1O`: the Potency in assay [1] was 2.71 µM (active); in assay [3], 20 µM (active); in assay [7], 4.82 µM (active).

In the case of `CCOC(=O)NC(C)(C)Cc1ccc(Cl)cc1`, the Potency in assay [4] is 15.5 µM (active). Also, the Potency result in assay [5] and in assay [6] was “inactive” in each case.

On to `CC(=O)c1ccc2c(c1)N(CCCN1CCC(CCO)CC1)c1ccccc1S2`, for which the Potency in assay [1] is 22.4 µM (active); in assay [7], 7.08 µM (active). Also, the Potency entry in assay [2] was “inactive”.

Take `CN1CCC(=C2c3ccccc3CCc3sccc32)CC1`: the Potency in assay [1] is 21.5 µM (active); in assay [7] it was 12.1 µM (active). Further, the Potency entry in assay [2] was “inactive”.

Turning to `c1ccc2nc(N3CCNCC3)ccc2c1`, the Potency entry in assay [4], in assay [5] and in assay [6] was “inactive” throughout.

On to `O=c1[nH]c(=O)n([C@H]2C[C@H](O)[C@@H](CO)O2)cc1C(F)(F)F`, for which the Potency in assay [1] was 0.0857 µM (active); in assay [7] it was 0.242 µM (active). In addition, the Potency entry in assay [2] was “inactive”.

`C[C@H]1C(=O)O[C@@H]2CCN3CC=C(COC(=O)[C@](C)(O)[C@]1(C)O)[C@H]23`: the Potency entry in assay [4] was “inactive”. Besides, the Potency in assay [6] is 23.7 µM (active).

For the compound `C[C@]12CC[C@H]3[C@@H](CCC4=CC(=O)CC[C@@H]43)[C@@H]1CC[C@@H]2O`, the Potency result in assay [4] and in assay [6] was “inactive” throughout.

With `COC(=O)[C@H]1[C@H]2C[C@@H]3c4[nH]c5cc(OC)ccc5c4CCN3C[C@H]2C[C@@H](OC(=O)/C=C/c2ccc(O)c(OC)c2)[C@@H]1OC`, the Potency in assay [1] is 30.4 µM (active); in assay [3], 12.6 µM (active); in assay [7], 19.2 µM (active). Moreover, the Potency entry in assay [2] was “inactive”.

Regarding `CC1=CC(=O)c2ccccc2C1=O`, the figures for the Potency in assay [1] and in assay [7] were 19.2 µM (active) and 6.81 µM (active), respectively. Further, in assay [2], the Potency entry is “inactive”.

Regarding `O=C(Nc1ccccc1)OCC(CN1CCCCC1)OC(=O)Nc1ccccc1` (stereo not given), the Potency entry in assay [1], in assay [2] and in assay [7] was “inactive” each time.

Take `CCCSS/C(CCO)=C(\C)N(C=O)Cc1cnc(C)nc1N`: the Potency result in assay [1], in assay [2] and in assay [7] was “inactive” each time. For the same compound, in assay [3], the activity change, negative = inhibition was -57.5%.

Turning to `CCCCCOc1ccccc1/C(=C\SC)n1ccnc1`, in assay [1], the Potency was 24.1 µM (active).

On to `CCC(=O)C(CCN(C)C)(c1ccccc1)c1ccccc1`, for which the Potency in assay [1] was 12.1 µM (active); in assay [7], 3.41 µM (active). Further, the Potency result in assay [2] is “inactive”. For the same compound, in assay [3], the activity change, negative = inhibition was -43.2%.

Consider `COCCOC(=O)C1=C(C)NC(C)=C(C(=O)OC/C=C/c2ccccc2)C1c1cccc([N+](=O)[O-])c1` (stereo not given), for which the Potency is 24.1 µM (active) in assay [1] and 21.5 µM (active) in assay [7]. The Potency entry in assay [2] is “inactive”.

Regarding `CN(C)CCOC(c1ccccc1)c1ccc(Br)cc1` (stereo not given), the Potency in assay [1] is 2.41 µM (active); in assay [7], 2.71 µM (active). The Potency entry in assay [2] is “inactive”.

For the compound `COC(=O)C1=C(C)NC(C)=C(C(=O)OC(C)(C)CN(C)CCC(c2ccccc2)c2ccccc2)C1c1cccc([N+](=O)[O-])c1` (stereo not given), the Potency is 6.07 µM (active) in assay [1] and 21.5 µM (active) in assay [7].

On to `CC(C)=CCN1CC[C@@]2(C)c3cc(O)ccc3C[C@@H]1[C@@H]2C`, for which the Potency entry in assay [4] is “inactive”. The Potency in assay [5] was 18.9 µM (active); in assay [6], 11.9 µM (active).

`CCS(=O)(=O)C(C)(C)S(=O)(=O)CC`: the Potency entry in assay [4], in assay [5] and in assay [6] was “inactive” throughout.

As for `O[C@@H](COc1cccc2ncccc12)CN1CCN(C2c3ccccc3[C@@H]3[C@H](c4ccccc42)C3(F)F)CC1` (stereo not given in full), the Potency in assay [1] is 19.2 µM (active); in assay [3], 28.2 µM (active); in assay [7], 0.171 µM (active).

For the compound `C[C@]12CC[C@H]3[C@@H](CC=C4C[C@@H](O)CC[C@@]43C)[C@@H]1CC[C@@H]2O`, the Potency entry in assay [4], in assay [5] and in assay [6] was “inactive” in each case.

`O=C(CCCCl)c1ccc(F)cc1`: the Potency result in assay [4], in assay [5] and in assay [6] was “inactive” each time.

On to `CCCCC(CC)COC(=O)C(C#N)=C(c1ccccc1)c1ccccc1` (stereo not given), for which the Potency in assay [1] is 27.1 µM (active); in assay [7], 21.5 µM (active). The Potency result in assay [2] was “inactive”. In assay [3], the activity change, negative = inhibition is -96.1%.

As to `Clc1ccccc1C(c1ccccc1)(c1ccccc1)n1ccnc1`, the results for the Potency in assay [1] and in assay [7] were 24.1 µM (active) and 19.2 µM (active), respectively.
